Test results: PubChem BioAssay AID504834 (National Center for Advancing Translational Sciences (NCATS), 2011)
Among all 320,000 compounds or so, about 22,000 (6.9%) were called active. Where a call stands in place of a potency, no number is given. Not shown: some 27% with an inconclusive outcome. The call rests on the fitted dose curve; in most records, active means well fitted inhibition curve with a large enough effect; inconclusive means small, poorly fitted or top-dose-only effect, or another doubt; inactive means no such curve, though single readings can be large or run the other way. The full list was thinned out, with actives kept by preference.

Experiment: Primary qHTS for delayed death inhibitors of the malarial parasite plastid, 96 hour incubation
Settings: P. falciparum luciferase reporter growth; series mostly up to 28.7 µM
Method in brief: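 P. falciparum expressing integrated firefly luciferase grown in erythrocytes (2% hematocrit, 0.05% parasitemia final) with compounds for 96 hours at 37 C, 5% CO2. Growth inhibition read as loss of luminescence after adding luciferase detection reagent.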
Potency means the concentration at half of the fitted maximal effect.

Which Potency does the source give for `Cc1ccccc1N1CC(C(=O)Nc2ccc3c(c2)OCO3)CC1=O` (stereo not given) here?
Its Potency is “inactive”.

With `Cc1cccc(C)c1NC(=O)COC(=O)c1ccccc1O` as the molecule, how does the Potency read?
The Potency was “inactive”.

Which Potency does the source give for `Oc1ccc(/C=N/NC2=NCCCCC2)c(O)c1` here?
The Potency was “inactive”.

With `CCOC(=O)CN(C)S(=O)(=O)c1ccc(-c2cc(C(=O)OC)sc2C(F)(F)F)cc1` as the molecule, how does the Potency read?
Its Potency is “inactive”.

With `O=C(NCc1cccnc1)C12CC3CC(CC(C3)C1)C2` as the molecule, how does the Potency read?
The Potency was “inactive”.

With `C=CCn1c(CCc2ccc(OC(C)C)cc2)n[nH]c1=S` as the molecule, how does the Potency read?
Its Potency is “inactive”.

With `O=C(C1CC(=O)N(C2CCCCC2)C1)N1CCN(c2ccccc2)CC1` (stereo not given) as the molecule, how does the Potency read?
Its Potency is “inactive”.

Which Potency does the source give for `CC[C@]1([C@H]2O[C@@H]([C@@H]3O[C@](O)(CO)[C@@H](C)C[C@H]3C)C[C@H]2C)CC[C@@H]([C@]2(C)CC[C@@]3(C[C@@H](O)[C@@H](C)[C@@H]([C@H](C)[C@H](OC)[C@H](C)C(=O)O)O3)O2)O1` here?
Its Potency is 0.019 µM (active).

For `COc1ccc(C2/C=C\CN(CC(C)C)CC(=O)N2Cc2ccc(F)cc2)cc1` (stereo not given), which Potency is on record?
The Potency was “inactive”.

For `Cc1ccc(C(=O)N2CCCC2)c(F)c1F`, which Potency is on record?
Its Potency is “inactive”.

For `O=C(Nc1ccccc1-c1nnn(CC(=O)N2CCN(c3ccccc3)CC2)n1)c1cccs1`, which Potency is on record?
The Potency was 9.28 µM (active).

Which Potency does the source give for `COC(=O)c1ccccc1NC(=O)CSc1ccccn1` here?
Its Potency is 2.94 µM (active).

For `COc1ccc(NC(=O)CN(C)C(=O)/C=C/c2cn(Cc3ccccc3)nc2-c2cccnc2)cc1`, which Potency is on record?
The Potency was 9.28 µM (active).

Which Potency does the source give for `CCc1c(C)nc2cc(-c3cccs3)[nH]n2c1=O` here?
Its Potency is 2.08 µM (active).

For `Cc1cc([N+](=O)[O-])ccc1NC(=O)c1ccc(NC(=O)C(C)C)cc1`, which activity change, negative = inhibition is on record?
The activity change, negative = inhibition was 18% [at 5.75 µM] (inactive).

With `COc1cc(/C=N/N2CCN(c3ccccc3)CC2)ccc1OC(C)=O` as the molecule, how does the Potency read?
The Potency was “inactive”.

With `CCCCN(C)CCCNC(=O)c1cc(-c2cccs2)nc2ccccc12` as the molecule, how does the Potency read?
Its Potency is “inactive”.

For `CCc1nc(N2CCN(C(C)=O)CC2)c2c3c(sc2n1)CCCC3`, which Potency is on record?
Its Potency is “inactive”.

With `C=CCn1c(=O)c(C(=O)Nc2ncccc2O)c(O)c2ccccc21` as the molecule, how does the Potency read?
Its Potency is “inactive”.

For `O=C(CN(c1cccc(Cl)c1)S(=O)(=O)c1ccccc1)NN=C1CCCC1`, which Potency is on record?
Its Potency is “inactive”.

With `Cc1ccccc1OCC(=O)Nc1ccc2c(c1)ncn2C` as the molecule, how does the Potency read?
The Potency was “inactive”.

Which Potency does the source give for `CC(C)(C)OC(=O)N/N=C/c1cn(-c2ccccc2)nc1-c1cccnc1` here?
Its Potency is 2.33 µM (active).

Which Potency does the source give for `O=C1CCCN1C(=O)COc1ccc([N+](=O)[O-])cc1` here?
The Potency was “inactive”.

Which Potency does the source give for `Cc1ccc(NC(=O)CN2CCc3ccccc3C2)cc1C` here?
The Potency was “inactive”.

Which Potency does the source give for `Cc1ccc(-c2nc(-c3cccnc3)sc2CC(=O)Nc2ccc(C)c(Cl)c2)cc1` here?
The Potency was 11.7 µM (active).

For `Cc1cc(C)n(CCC(=O)N2CCN(S(=O)(=O)c3ccc(C)c(C)c3)CC2)n1`, which Potency is on record?
Its Potency is “inactive”.

Which Potency does the source give for `CCNC(=O)CC1C(=O)N(c2ccc(OC)cc2)C(=O)N1CCOC` (stereo not given) here?
Its Potency is “inactive”.

Which Potency does the source give for `Cc1ccc(-n2c(SCC(=O)NCc3ccc4c(c3)OCO4)nnc2-c2cccnc2)c(C)c1` here?
Its Potency is 9.28 µM (active).

For `COc1ccccc1/C=C/C(=O)NC(=S)N1CCOCC1`, which Potency is on record?
Its Potency is “inactive”.

For `Cc1ccc(N(C(=O)CNC(=O)c2ccco2)C(C(=O)NC2CCCC2)c2ccncc2)cc1` (stereo not given), which Potency is on record?
The Potency was “inactive”.

Which Potency does the source give for `Cc1cc(NC(=O)CCC(=O)N(Cc2ccccc2)C(C(=O)NC2CCCC2)c2ccc(C)o2)no1` (stereo not given) here?
The Potency was “inactive”.

With `O=C(Nc1ccc(O)cc1)c1ccc(NC(=O)c2ccco2)cc1` as the molecule, how does the Potency read?
Its Potency is “inactive”.

Which Potency does the source give for `O=C(NCCS(=O)(=O)N1CCN(c2ccccc2F)CC1)c1ccc(Br)o1` here?
The Potency was “inactive”.

For `CCCSc1nc2sc3c(c2c(=O)n1-c1ccc(OC)cc1)CCN(C)C3`, which Potency is on record?
The Potency was 4.65 µM (active).

With `CCCn1c(C(O)c2ccc(OCC)cc2)nc2ccccc21` (stereo not given) as the molecule, how does the Potency read?
The Potency was “inactive”.

Which Potency does the source give for `COCCN1CCN(C(=O)c2cc(COc3ccc(F)cc3Cl)on2)CC1` here?
Its Potency is “inactive”.

With `CCN1CCN(c2ccc(NC(=O)c3cnccn3)cc2)CC1` as the molecule, how does the Potency read?
Its Potency is “inactive”.

For `O=S1(=O)CCN(Cc2ccccc2Cl)CC1`, which Potency is on record?
The Potency was “inactive”.

With `CN(Cc1cnccn1)C(=O)c1cc(COc2cccc(C(F)(F)F)c2)on1` as the molecule, how does the Potency read?
The Potency was “inactive”.

With `COc1ccc(C(C(=O)NC2CCCCC2)N(C(=O)c2snc(C(N)=O)c2N)c2ccccc2OC)cc1` (stereo not given) as the molecule, how does the Potency read?
Its Potency is “inactive”.

For `CCCCn1c(N)c(N(CCC(C)C)C(=O)c2ccc(COc3ccccc3)o2)c(=O)[nH]c1=O`, which Potency is on record?
The Potency was “inactive”.

With `O=C(O)C1=C[C@H](c2cccs2)C[C@H](OCCCCO)O1` as the molecule, how does the Potency read?
Its Potency is “inactive”.

With `Cc1ccc(/C=N/NC(=O)CNC(=O)COc2ccccc2)o1` as the molecule, how does the Potency read?
The Potency was “inactive”.

With `CC(C)Cc1nnc(NC(=O)CN2C(=O)NC3(CCCCC3)C2=O)s1` as the molecule, how does the Potency read?
The Potency was “inactive”.

For `COc1ccc(CCN2C(=O)C3CC=C(C)CC3C2=O)cc1OC` (stereo not given), which Potency is on record?
Its Potency is “inactive”.

For `Cc1cccc(Nc2nc3c(S(=O)(=O)c4ccccc4)nnn3c3ccccc23)c1C`, which Potency is on record?
Its Potency is 0.465 µM (active).

Which Potency does the source give for `CC(C)(C)NC(=O)CSc1nnc(NC(=O)CCc2ccccc2)s1` here?
Its Potency is “inactive”.

For `C=CCn1c(CNS(=O)(=O)c2ccc(Br)cc2)nnc1SC`, which Potency is on record?
The Potency was “inactive”.

For `C=CCN1C(=O)c2ccc(C(=O)N3CCC(C(=O)OCC)CC3)cc2C1=O`, which Potency is on record?
The Potency was “inactive”.

With `CC(C)S(=O)(=O)c1csc(NC(=O)Nc2ccc(Cl)cc2)c1Cl` as the molecule, how does the Potency read?
The Potency was 1.17 µM (active).

For `CS(=O)(=O)N1CCc2cc(C(=O)Nc3ccccc3Br)ccc21`, which Potency is on record?
The Potency was “inactive”.

With `Nc1ccn(C2CC(O)C(CO)O2)c(=O)n1` (stereo not given) as the molecule, how does the Potency read?
Its Potency is “inactive”.

With `COc1ccc(N2CC(C(=O)NCCS(=O)(=O)N3CCN(c4ccccc4)CC3)CC2=O)cc1` (stereo not given) as the molecule, how does the Potency read?
Its Potency is “inactive”.

With `C/C(=N\Nc1nc(Nc2ccccc2)nc(N2CCOCC2)n1)c1cccs1` as the molecule, how does the Potency read?
Its Potency is “inactive”.

With `O=C(NCc1ccco1)c1ccc(CS(=O)(=O)Cc2ccc(F)cc2)o1` as the molecule, how does the Potency read?
The Potency was 8.28 µM (active).

For `CCOc1ccc(NC(=O)COc2ccc(S(=O)(=O)N3CCCC3)cc2)cc1`, which Potency is on record?
Its Potency is “inactive”.

Which Potency does the source give for `CCOC(=O)C1CCN(Cc2ccc(-c3ccccc3)cc2)CC1` here?
The Potency was “inactive”.

With `CC(C)C(=O)NCC(c1cccs1)S(=O)(=O)c1ccc(F)cc1` (stereo not given) as the molecule, how does the Potency read?
The Potency was “inactive”.

For `O=C(O)c1ccc(OCC2CCCO2)cc1` (stereo not given), which Potency is on record?
The Potency was “inactive”.

For `CCCCCC(O)(CCN1CCCCC1)c1ccccc1` (stereo not given), which Potency is on record?
The Potency was “inactive”.

Which Potency does the source give for `O=C(N[C@@H](Cc1ccccc1)C(=O)OCc1ccccc1)c1nc[nH]c1C(=O)N[C@@H](Cc1ccccc1)C(=O)OCc1ccccc1` here?
Its Potency is “inactive”.

Which Potency does the source give for `CCOC(=O)CSc1nc2sc3c(c2c(=O)[nH]1)CC(C)(C)OC3` here?
Its Potency is “inactive”.

For `CC(=O)c1nc2ccccc2n1Cc1ccccc1`, which Potency is on record?
The Potency was “inactive”.

With `O=C(Nc1ccccc1N1CCOCC1)c1ccncc1` as the molecule, how does the Potency read?
The Potency was “inactive”.

For `CN(C(=O)c1ccccn1)c1nnc(-c2ccccn2)s1`, which Potency is on record?
The Potency was “inactive”.
